# In ChEMBL document CHEMBL1157539, “Thousands of chemical starting points for antimalarial lead identification” (Nature, 2010):
# How the values were obtained:
# Type in all cases: functional
# Plasmodium falciparum [1] = assay: GSK_TCMDC: Inhibition of Plasmodium falciparum 3D7 in whole red blood cells, using parasite LDH activity as an index of growth. Test compounds present at 2uM
# Plasmodium falciparum [2] = assay: GSK_TCMDC: Inhibition of Plasmodium falciparum Dd2 in whole red blood cells, using parasite LDH activity as an index of growth. Test compounds present at 2uM
# HepG2 = assay: GSK_TCMDC: Percent inhibition of human HepG2 cell line. Test compounds present at 10uM.
Compound,Inhibition (Plasmodium falciparum [1]),Inhibition (Plasmodium falciparum [2]),Inhibition (HepG2)
COc1cc(Cc2cnc(N)nc2N)cc(OCCCCNS(=O)(=O)C(F)(F)F)c1OC,84%,0%,–
CCc1c(CCNCCCCCCNC(C)Cc2ccc3c(c2CC)OCO3)ccc(OC)c1OC.Cl (stereo unspecified),100%,64%,100%
Br.CC(C)(C)OC(=O)N[C@@H](CS(=O)(=O)CCNC(=N)COCc1ccccc1)C(=O)OC(C)(C)C,88%,76%,–
COc1ccc2nccc([C@@H](O)CN3CCC(NCc4ccc5c(c4)NC(=O)CO5)CC3)c2c1.Cl,99%,6%,1%
CCOc1ccccc1CON1C(N)=NC(N)=NC1(C)C,90%,1%,66%
CO/C(=C\C=C\c1cc2cc(Cl)c(Cl)cc2[nH]1)C(=O)NCCCN1CCN(c2ccncc2)CC1,98%,96%,12%
CC(=O)c1cccc(NC(=O)NC2CCN(c3ccnc(Nc4ccc(F)cc4)n3)C2)c1 (stereo unspecified),99%,94%,10%
COc1cc2ccccc2cc1CNCCCCCCNCc1cc2ccccc2cc1OC.CS(=O)(=O)O,100%,24%,98%
Cc1cccc2nc(-c3ccc(-c4cccc(CNC5CCN(C)CC5)c4)s3)[nH]c12.O=C(O)C(F)(F)F,98%,73%,21%
Cc1[nH]c(C)c(-c2ccc(-c3ccc(F)cc3)nc2)c(=O)c1Br,97%,96%,15%
CC[C@H](N/C(=N\c1ccc(-c2ccccc2)cc1)Nc1ccc(C#N)cc1O)c1ccccc1,99%,97%,0%
O=C(Nc1cccc(Cl)c1Cl)NC1CCN(Cc2cccc(O)c2)CC1.O=C(O)C(F)(F)F,98%,1%,1%
O=C(O)C(F)(F)F.O=C1CCCN1CCCNCc1ccc(-c2ccc(-c3nc4cc(F)ccc4[nH]3)cc2)cc1,100%,99%,16%
O=C(/C=C/c1ccc(Cl)c(Cl)c1)NCCCCCN1CCN(C(=O)Nc2ccc(C(F)(F)F)cc2)CC1,99%,0%,26%
CCOC(=O)c1cn(CC)c2cc(N(C)CCc3ccc(OC)c(OC)c3)c(F)cc2c1=O.Cl,92%,96%,9%
CC(C)CC(=O)N1CCNC[C@@H]1C(=O)NCCSCc1c(F)cccc1Cl.O=C(O)C(F)(F)F,86%,3%,1%
